Targets with a hit are over-represented here; the source holds about 8,800 in all. About 0.5% of all pairs of compound and target were hits.
Legend:
Assay in all cases: log2 fold change, soluble protein after heating vs DMSO (PISA); higher = thermal stabilisation; K562 lysate, 10 uM; active = over 0.2 and 3.5 SD of the protein, either way, in both replicates (recomputed)
alvocidib = compound: CN1CC[C@H](c2c(O)cc(O)c3c(=O)cc(-c4ccccc4Cl)oc23)[C@H](O)C1 [alvocidib]
Outline: (§1)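 Log-two fold change in thermal stability relative to solvent controls is reported from duplicates. For each sample, crude K562 extract from dounce-homogenised pellets in PBS pH 7.4 with 1 mM MgCl2, at 1 mg/mL protein, was treated with 10 μM compound for 30 min. Aliquots heated for 3 min across 48°C-58°C were pooled, brought to 0.5% NP-40 at 4°C and cleared at 21,000xg for 90 min. The supernatant was quantified by TMTpro 16plex LC-MS/MS with channel sums equalised.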

Tubastatin A = compound: CN1CCc2c(c3ccccc3n2Cc2ccc(C(=O)NO)cc2)C1 [Tubastatin A]
Outline: as §1

[1] = compound: CNC(=O)C1=CC=CC=C1NC2=NC(=NC=C2Cl)NC3=C(C=C(C=C3)N4CCOCC4)OC
Outline: as §1

defactinib = compound: CNC(=O)c1ccc(Nc2ncc(C(F)(F)F)c(NCc3nccnc3N(C)S(C)(=O)=O)n2)cc1 [defactinib]
Outline: as §1

[2] = compound: CNc1nc(-c2ccc3c(N)n[nH]c3c2)cc(N2C[C@@H](C(=O)NC3CCCCC3)CC[C@H]2C)n1
Outline: as §1

encorafenib = compound: COC(=O)N[C@@H](C)CNc1nccc(-c2cn(C(C)C)nc2-c2cc(Cl)cc(NS(C)(=O)=O)c2F)n1 [encorafenib]
Outline: as §1

[3] = compound: COC(=O)[C@H](CCSC)NC(=O)C1=C(C=C(C=C1)NC[C@H](CS)N)C2=CC=CC=C2
Outline: as §1

[4] = compound: COc1cc2nc(-c3cc(F)ccc3O)nc(N[C@@H]3CNC[C@H]3C(C)(C)O)c2cc1OC
Outline: as §1

lapatinib = compound: CS(=O)(=O)CCNCc1ccc(-c2ccc3ncnc(Nc4ccc(OCc5cccc(F)c5)c(Cl)c4)c3c2)o1 [lapatinib]
Outline: as §1

pictilisib = compound: CS(=O)(=O)N1CCN(Cc2cc3nc(-c4cccc5[nH]ncc45)nc(N4CCOCC4)c3s2)CC1 [pictilisib]
Outline: as §1

crizotinib = compound: C[C@@H](Oc1cc(-c2cnn(C3CCNCC3)c2)cnc1N)c1c(Cl)ccc(F)c1Cl [crizotinib]
Outline: as §1

[5] = compound: C[C@H](C1=CC=C(C=C1)C(=O)NC2=C3C=CNC3=NC=C2)N
Outline: as §1

duvelisib = compound: C[C@H](Nc1ncnc2nc[nH]c12)c1cc2cccc(Cl)c2c(=O)n1-c1ccccc1 [duvelisib]
Outline: as §1

gandotinib = compound: Cc1cc(Nc2cc(CN3CCOCC3)c3nc(C)c(Cc4ccc(Cl)cc4F)n3n2)n[nH]1 [gandotinib]
Outline: as §1

tozasertib = compound: Cc1cc(Nc2cc(N3CCN(C)CC3)nc(Sc3ccc(NC(=O)C4CC4)cc3)n2)n[nH]1 [tozasertib]
Outline: as §1

doramapimod = compound: Cc1ccc(-n2nc(C(C)(C)C)cc2NC(=O)Nc2ccc(OCCN3CCOCC3)c3ccccc23)cc1 [doramapimod]
Outline: as §1

bafetinib = compound: Cc1ccc(NC(=O)c2ccc(CN3CC[C@H](N(C)C)C3)c(C(F)(F)F)c2)cc1Nc1nccc(-c2cncnc2)n1 [bafetinib]
Outline: as §1

[6] = compound: Cc1cccc(CC(=O)N2CCc3c2ccc(-c2cn(C)c4ncnc(N)c24)c3F)n1
Outline: as §1

alisertib = compound: COc1cc(Nc2ncc3c(n2)-c2ccc(Cl)cc2C(c2c(F)cccc2OC)=NC3)ccc1C(=O)O [alisertib]
Outline: as §1

gefitinib = compound: COc1cc2ncnc(Nc3ccc(F)c(Cl)c3)c2cc1OCCCN1CCOCC1 [gefitinib]
Outline: as §1

Measured: log2 fold change

UCHL5 (UniProt Q5LJA9)
inactive: alvocidib 0.049 | Tubastatin A -0.153 | [1] 0.005 | defactinib 0.015 | [2] -0.156 | encorafenib 0.007 | [3] 0.091 | [4] -0.011 | lapatinib 0.027 | pictilisib 0.001 | crizotinib -0.036 | [5] -0.07 | duvelisib 0.082 | gandotinib -0.074 | tozasertib 0.003 | doramapimod 0.067 | bafetinib -0.07 | [6] -0.156

TMEM167B (UniProt Q9NRX6)
Chain of UniProt Q9NRX6 (Q9NRX6 whole entry, looked up): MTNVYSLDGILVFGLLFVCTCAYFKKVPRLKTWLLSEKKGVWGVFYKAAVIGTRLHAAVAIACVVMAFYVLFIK
inactive: alvocidib -0.167 | Tubastatin A -0.028 | [1] 0.06 | defactinib 0.015 | encorafenib 0.026 | [3] -0.022 | alisertib 0.012 | [4] 0.032 | gefitinib 0.032 | lapatinib -0.045 | pictilisib -0.034 | crizotinib 0.006 | gandotinib 0.133 | tozasertib -0.003 | doramapimod -0.083 | bafetinib -0.075 | [6] 0.128
active: [5] -0.339

TFPI (UniProt P10646)
inactive: alvocidib 0.245 | Tubastatin A -0.012 | [1] 0.036 | defactinib 0.056 | encorafenib 0.072 | [3] -0.017 | alisertib -0.003 | [4] -0.128 | gefitinib 0.061 | lapatinib -0.035 | pictilisib 0.009 | crizotinib 0.036 | gandotinib -0.202 | tozasertib -0.01 | doramapimod 0.082 | bafetinib 0.149 | [6] -0.301
active: [5] 0.625

TRIP12 isoform 2 (UniProt Q14669)
inactive: alvocidib 0.018 | Tubastatin A -0.035 | [1] 0.002 | defactinib 0.045 | [2] -0.17 | encorafenib 0.049 | [3] -0.018 | alisertib 0.019 | [4] -0.122 | gefitinib 0.005 | lapatinib -0.109 | pictilisib 0.016 | crizotinib -0.029 | [5] -0.012 | duvelisib 0.05 | gandotinib -0.042 | tozasertib 0.024 | doramapimod -0.006 | bafetinib -0.06 | [6] 0.06

UBXN2B (UniProt Q14CS0)
Chain of UniProt Q14CS0 (Q14CS0 whole entry, looked up): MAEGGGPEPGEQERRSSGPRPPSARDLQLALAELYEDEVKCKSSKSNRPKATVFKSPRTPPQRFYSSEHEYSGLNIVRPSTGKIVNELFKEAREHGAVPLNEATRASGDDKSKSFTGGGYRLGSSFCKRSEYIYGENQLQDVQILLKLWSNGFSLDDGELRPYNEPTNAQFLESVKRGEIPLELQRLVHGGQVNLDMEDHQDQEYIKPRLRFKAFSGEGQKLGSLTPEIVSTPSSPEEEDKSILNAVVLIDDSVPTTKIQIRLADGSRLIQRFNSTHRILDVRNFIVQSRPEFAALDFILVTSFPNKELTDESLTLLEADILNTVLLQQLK
inactive: alvocidib -0.123 | Tubastatin A -0.001 | [1] -0.046 | defactinib 0.07 | [2] -0.018 | encorafenib -0.037 | [3] 0.069 | alisertib 0.174 | [4] -0.114 | gefitinib 0.008 | lapatinib -0.226 | pictilisib -0.036 | [5] -0.01 | duvelisib 0.07 | gandotinib 0.213 | tozasertib 0.027 | bafetinib 0.003 | [6] -0.005

UBXN10 (UniProt Q96LJ8)
Chain of UniProt Q96LJ8 (Q96LJ8 whole entry, looked up): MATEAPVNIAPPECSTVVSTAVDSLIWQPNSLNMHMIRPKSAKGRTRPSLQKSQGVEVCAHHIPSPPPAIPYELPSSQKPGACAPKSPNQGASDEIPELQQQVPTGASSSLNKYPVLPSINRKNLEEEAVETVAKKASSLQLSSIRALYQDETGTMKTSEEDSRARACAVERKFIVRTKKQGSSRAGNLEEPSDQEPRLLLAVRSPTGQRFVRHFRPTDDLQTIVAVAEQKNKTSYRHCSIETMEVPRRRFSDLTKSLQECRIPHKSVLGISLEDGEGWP
inactive: alvocidib -0.036 | Tubastatin A -0.02 | [1] 0.051 | defactinib 0.026 | [2] 0.019 | encorafenib 0.045 | [3] -0.116 | [4] -0.006 | lapatinib -0.041 | pictilisib 0.006 | crizotinib 0.02 | [5] -0.001 | duvelisib 0.035 | gandotinib 0.06 | tozasertib 0.006 | doramapimod -0.003 | bafetinib -0.081 | [6] -0.065

TPD52L2 isoform 3 (UniProt O43399)
Chain of UniProt O43399 (O43399 whole entry, looked up): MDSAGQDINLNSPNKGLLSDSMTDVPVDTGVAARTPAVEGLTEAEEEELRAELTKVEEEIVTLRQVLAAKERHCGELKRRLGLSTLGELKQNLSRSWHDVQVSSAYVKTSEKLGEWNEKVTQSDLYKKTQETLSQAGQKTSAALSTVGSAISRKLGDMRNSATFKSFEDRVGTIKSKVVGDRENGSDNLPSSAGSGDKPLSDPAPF
inactive: alvocidib 0.127 | Tubastatin A 0.165 | [1] 0.144 | alisertib 0.094 | gefitinib -0.244 | pictilisib -0.112 | [5] -0.155 | gandotinib 0.377 | bafetinib -0.102 | [6] -0.124

UBL5 (UniProt Q9BZL1)
Chain of UniProt Q9BZL1 (Q9BZL1 whole entry, looked up): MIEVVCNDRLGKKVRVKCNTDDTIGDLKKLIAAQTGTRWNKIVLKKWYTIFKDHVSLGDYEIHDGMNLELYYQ
inactive: alvocidib -0.117 | Tubastatin A 0.023 | [1] -0.048 | defactinib 0.041 | [2] -0.045 | encorafenib -0.012 | [3] -0.06 | alisertib 0.039 | gefitinib -0.141 | pictilisib -0.036 | crizotinib 0.072 | [5] -0.194 | duvelisib -0.042 | gandotinib 0.042 | tozasertib 0.138 | doramapimod 0.013 | bafetinib -0.034 | [6] 0.104

TRPM4 (UniProt Q8TD43)
Chain of UniProt Q8TD43 (Q8TD43 whole entry, looked up): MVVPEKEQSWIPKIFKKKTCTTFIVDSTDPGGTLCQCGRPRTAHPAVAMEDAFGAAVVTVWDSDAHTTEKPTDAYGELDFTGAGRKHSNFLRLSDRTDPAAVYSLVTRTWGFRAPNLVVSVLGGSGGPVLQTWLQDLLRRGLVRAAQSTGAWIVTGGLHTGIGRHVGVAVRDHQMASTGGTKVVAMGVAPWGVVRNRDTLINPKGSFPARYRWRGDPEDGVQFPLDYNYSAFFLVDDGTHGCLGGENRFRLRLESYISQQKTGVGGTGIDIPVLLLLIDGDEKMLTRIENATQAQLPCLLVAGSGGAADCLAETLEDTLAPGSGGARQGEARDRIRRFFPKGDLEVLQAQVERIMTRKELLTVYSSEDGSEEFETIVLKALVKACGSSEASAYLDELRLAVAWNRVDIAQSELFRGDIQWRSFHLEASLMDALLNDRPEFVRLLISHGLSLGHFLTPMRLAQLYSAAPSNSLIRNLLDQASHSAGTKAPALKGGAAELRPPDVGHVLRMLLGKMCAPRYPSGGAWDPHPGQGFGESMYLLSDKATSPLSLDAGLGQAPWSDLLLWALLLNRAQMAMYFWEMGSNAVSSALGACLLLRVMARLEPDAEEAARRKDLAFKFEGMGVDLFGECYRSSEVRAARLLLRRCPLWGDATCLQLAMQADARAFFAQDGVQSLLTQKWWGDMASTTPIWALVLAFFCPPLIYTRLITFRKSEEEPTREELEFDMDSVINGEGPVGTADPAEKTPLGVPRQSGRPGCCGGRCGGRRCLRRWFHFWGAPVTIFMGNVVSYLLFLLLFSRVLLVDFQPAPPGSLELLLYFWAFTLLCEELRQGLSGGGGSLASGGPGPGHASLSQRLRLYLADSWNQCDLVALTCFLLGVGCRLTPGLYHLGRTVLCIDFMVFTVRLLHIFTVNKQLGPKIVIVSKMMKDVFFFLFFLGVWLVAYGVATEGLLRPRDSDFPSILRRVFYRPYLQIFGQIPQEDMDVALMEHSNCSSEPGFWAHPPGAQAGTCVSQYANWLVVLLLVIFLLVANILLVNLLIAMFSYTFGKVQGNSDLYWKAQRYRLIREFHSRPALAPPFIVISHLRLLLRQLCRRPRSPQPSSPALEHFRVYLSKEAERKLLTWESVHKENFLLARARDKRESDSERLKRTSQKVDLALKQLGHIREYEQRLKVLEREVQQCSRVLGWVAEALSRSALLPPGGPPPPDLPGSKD
active: [5] -0.654
inactive: alvocidib -0.401 | Tubastatin A 0.053 | [1] -0.163 | [2] 0.14 | pictilisib -0.085 | crizotinib 0.055 | duvelisib 0.042 | gandotinib 0.088 | doramapimod -0.111 | bafetinib -0.02 | [6] 0.25

TRIM23 (UniProt P36406)
active: gandotinib 0.372
inactive: alvocidib -0.071 | Tubastatin A 0.023 | [1] 0.017 | defactinib -0.008 | [2] 0.354 | encorafenib -0.063 | [3] 0.06 | alisertib -0.014 | [4] 0.154 | gefitinib 0.057 | lapatinib -0.063 | pictilisib -0.12 | crizotinib -0.003 | [5] -0.235 | duvelisib 0.134 | tozasertib 0.026 | doramapimod 0.01 | bafetinib -0.088 | [6] 0.297

TUBGCP5 (UniProt Q96RT8)
inactive: alvocidib -0.069 | Tubastatin A -0.128 | defactinib -0.159 | [2] -0.055 | encorafenib 0.179 | [3] 0.145 | alisertib -0.023 | [4] 0.025 | gefitinib -0.007 | lapatinib 0.11 | pictilisib 0.037 | crizotinib -0.064 | [5] -0.044 | duvelisib 0.103 | gandotinib -0.009 | tozasertib 0.113 | doramapimod 0.044 | bafetinib -0.121 | [6] 0.101

TUBAL3 (UniProt A6NHL2)
Chain of UniProt A6NHL2 (A6NHL2 whole entry, looked up): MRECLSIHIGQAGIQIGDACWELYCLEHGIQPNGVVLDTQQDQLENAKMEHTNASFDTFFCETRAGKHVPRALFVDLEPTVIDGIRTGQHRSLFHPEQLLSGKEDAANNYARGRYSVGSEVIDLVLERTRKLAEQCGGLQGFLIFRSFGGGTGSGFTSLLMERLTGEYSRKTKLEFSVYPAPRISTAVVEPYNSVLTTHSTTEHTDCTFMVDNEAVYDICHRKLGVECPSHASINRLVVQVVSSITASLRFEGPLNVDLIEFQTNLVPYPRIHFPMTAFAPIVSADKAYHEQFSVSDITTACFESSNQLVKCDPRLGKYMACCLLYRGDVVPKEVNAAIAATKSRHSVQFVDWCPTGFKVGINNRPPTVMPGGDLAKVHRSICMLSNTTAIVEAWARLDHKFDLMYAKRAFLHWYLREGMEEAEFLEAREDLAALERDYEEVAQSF
inactive: alvocidib -0.276 | Tubastatin A 0.109 | [1] -0.179 | defactinib -0.093 | [2] 0.039 | encorafenib 0.03 | [3] 0.032 | alisertib 0.135 | [4] 0.088 | gefitinib -0.057 | lapatinib -0.07 | pictilisib -0.034 | [5] -0.434 | duvelisib -0.001 | gandotinib 0.312 | tozasertib 0.09 | bafetinib -0.232
active: [6] 0.567

TMEM177 (UniProt Q53S58)
inactive: alvocidib 0.042 | Tubastatin A 0.05 | [1] 0.075 | defactinib -0.009 | encorafenib 0.019 | [3] 0.153 | [4] 0.002 | lapatinib 0.018 | pictilisib 0.002 | crizotinib 0.053 | [5] -0.005 | gandotinib -0.125 | tozasertib -0.016 | doramapimod -0.056 | bafetinib -0.059 | [6] -0.013

TBC1D20 isoform 3 (UniProt Q96BZ9)
Chain of UniProt Q96BZ9 (Q96BZ9 whole entry, looked up): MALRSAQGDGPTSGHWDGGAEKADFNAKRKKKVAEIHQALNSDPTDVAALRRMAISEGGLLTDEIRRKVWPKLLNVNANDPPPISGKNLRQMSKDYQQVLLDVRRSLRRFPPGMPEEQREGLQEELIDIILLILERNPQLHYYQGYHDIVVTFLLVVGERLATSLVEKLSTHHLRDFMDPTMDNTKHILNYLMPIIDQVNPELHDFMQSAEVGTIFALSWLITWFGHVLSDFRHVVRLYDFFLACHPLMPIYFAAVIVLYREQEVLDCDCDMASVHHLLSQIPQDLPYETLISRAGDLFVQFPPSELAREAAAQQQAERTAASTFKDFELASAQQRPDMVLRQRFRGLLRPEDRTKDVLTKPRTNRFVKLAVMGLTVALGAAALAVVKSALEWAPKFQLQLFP
inactive: alvocidib -0.011 | Tubastatin A -0.131 | [1] -0.017 | defactinib 0.166 | [2] 0.109 | encorafenib 0.037 | [3] -0.047 | [4] -0.021 | lapatinib -0.019 | pictilisib -0.12 | crizotinib -0.066 | [5] -0.087 | duvelisib 0.021 | gandotinib -0.105 | tozasertib -0.017 | doramapimod -0.095 | bafetinib -0.303 | [6] 0.025

TNFAIP3 (UniProt P21580)
Chain of UniProt P21580 (P21580 whole entry, looked up): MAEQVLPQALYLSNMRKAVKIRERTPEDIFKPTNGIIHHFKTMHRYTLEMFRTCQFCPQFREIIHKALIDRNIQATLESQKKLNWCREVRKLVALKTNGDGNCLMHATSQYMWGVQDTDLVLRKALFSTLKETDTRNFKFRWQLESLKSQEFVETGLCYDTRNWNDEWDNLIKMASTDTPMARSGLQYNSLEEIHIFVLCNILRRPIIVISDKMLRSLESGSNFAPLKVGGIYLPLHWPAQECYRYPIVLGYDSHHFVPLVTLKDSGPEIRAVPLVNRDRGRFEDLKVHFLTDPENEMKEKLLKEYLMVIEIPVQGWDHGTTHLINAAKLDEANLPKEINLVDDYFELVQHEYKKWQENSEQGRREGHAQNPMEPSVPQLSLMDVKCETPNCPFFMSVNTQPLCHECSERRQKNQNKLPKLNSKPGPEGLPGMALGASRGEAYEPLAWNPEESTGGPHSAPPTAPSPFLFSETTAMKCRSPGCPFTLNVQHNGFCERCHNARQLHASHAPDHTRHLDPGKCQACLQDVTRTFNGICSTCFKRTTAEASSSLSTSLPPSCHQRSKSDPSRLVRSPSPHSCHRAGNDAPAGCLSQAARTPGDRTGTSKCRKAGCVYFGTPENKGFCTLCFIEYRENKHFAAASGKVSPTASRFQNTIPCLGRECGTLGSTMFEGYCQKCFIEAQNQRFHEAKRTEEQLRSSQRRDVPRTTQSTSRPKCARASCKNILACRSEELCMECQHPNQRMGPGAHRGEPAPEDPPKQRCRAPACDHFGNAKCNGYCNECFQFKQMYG
active: encorafenib 0.276
inactive: alvocidib 0.005 | Tubastatin A -0.076 | [1] 0.022 | [2] -0.009 | [3] 0.228 | alisertib 0.002 | [4] 0.031 | gefitinib -0.028 | lapatinib -0.032 | pictilisib 0.052 | crizotinib -0.013 | [5] 0.032 | duvelisib 0.038 | gandotinib -0.075 | tozasertib 0.744 | doramapimod 0.084 | bafetinib -0.02 | [6] -0.023

TXNIP (UniProt Q9H3M7)
Chain of UniProt Q9H3M7 (Q9H3M7 whole entry, looked up): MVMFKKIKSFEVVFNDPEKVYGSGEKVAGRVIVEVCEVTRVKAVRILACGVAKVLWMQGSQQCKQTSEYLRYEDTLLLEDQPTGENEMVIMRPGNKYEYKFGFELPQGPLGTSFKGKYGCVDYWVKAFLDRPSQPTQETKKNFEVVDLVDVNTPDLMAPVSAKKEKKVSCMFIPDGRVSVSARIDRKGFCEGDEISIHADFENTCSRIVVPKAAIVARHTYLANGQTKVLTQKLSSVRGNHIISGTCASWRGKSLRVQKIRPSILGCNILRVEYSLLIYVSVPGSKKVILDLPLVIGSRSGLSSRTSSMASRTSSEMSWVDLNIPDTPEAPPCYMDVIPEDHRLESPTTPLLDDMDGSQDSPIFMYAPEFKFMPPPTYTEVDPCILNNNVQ
inactive: alvocidib 0.017 | Tubastatin A -0.021 | [1] 0.037 | defactinib 0.042 | [2] 0.046 | encorafenib 0.011 | [3] 0.067 | alisertib -0.015 | gefitinib -0.004 | pictilisib 0.029 | crizotinib -0.045 | [5] 0.143 | duvelisib 0 | gandotinib -0.089 | tozasertib -0.015 | doramapimod 0.019 | bafetinib -0.042 | [6] -0.037

TMSB4X (UniProt P62328)
Chain of UniProt P62328 (P62328 whole entry, looked up): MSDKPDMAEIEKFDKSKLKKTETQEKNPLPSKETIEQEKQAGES
inactive: alvocidib 0.401 | Tubastatin A 0.102 | [1] -0.045 | encorafenib 0.043 | [3] -0.055 | alisertib -0.143 | [4] 0.063 | gefitinib -0.001 | lapatinib 0.12 | pictilisib -0.553 | crizotinib 0.015 | [5] -0.132 | gandotinib 0.65 | tozasertib 0.123 | doramapimod -0.24 | bafetinib -0.546 | [6] -0.166

TMEM161B (UniProt Q8NDZ6)
Chain of UniProt Q8NDZ6 (Q8NDZ6 whole entry, looked up): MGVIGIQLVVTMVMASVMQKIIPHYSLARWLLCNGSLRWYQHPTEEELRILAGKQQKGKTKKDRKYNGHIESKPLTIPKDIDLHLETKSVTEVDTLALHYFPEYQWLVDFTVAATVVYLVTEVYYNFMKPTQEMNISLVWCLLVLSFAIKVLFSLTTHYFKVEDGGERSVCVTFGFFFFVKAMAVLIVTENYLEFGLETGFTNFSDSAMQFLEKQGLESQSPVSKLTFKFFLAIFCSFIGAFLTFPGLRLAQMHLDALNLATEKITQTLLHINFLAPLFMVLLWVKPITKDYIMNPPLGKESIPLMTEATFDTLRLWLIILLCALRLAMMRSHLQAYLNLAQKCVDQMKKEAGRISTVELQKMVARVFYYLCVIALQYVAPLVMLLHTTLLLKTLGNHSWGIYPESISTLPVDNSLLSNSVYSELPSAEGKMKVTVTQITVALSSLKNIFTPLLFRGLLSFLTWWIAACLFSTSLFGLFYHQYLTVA
inactive: alvocidib -0.03 | Tubastatin A 0.035 | [1] -0.022 | defactinib 0.067 | encorafenib 0.047 | [3] 0 | alisertib -0.222 | [4] 0.033 | gefitinib -0.008 | lapatinib -0.057 | pictilisib -0.05 | crizotinib 0.007 | [5] 0.009 | tozasertib 0.009 | doramapimod -0.03 | bafetinib 0.007 | [6] 0.077
active: gandotinib -0.289

— the supplement of paper PMC10849652
